This is one part of a sample in which hits are shown more often than they occur.
D1 mod: allosteric modulators of human D1 dopamine receptor; 58,000 compounds, 5.9% hits; B-score at 10 µM; HEK293 D1, CRE-luciferase, dopamine EC30 potentiation; actives deviate in either direction; AID 641;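 active = luminescence count or its row- and column-corrected plate score outside the 99.7% band of the plate's sample wells, on either side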
hDAT+cocaine: human DAT dopamine uptake with cocaine, either direction; LLC-PK1 hDAT cells, [14C]-dopamine uptake with cocaine IC80; actives deviate in either direction; 110,000 compounds, 1.3% hits; Q01959; B-score at 10 µM;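 active = Z score or B-score, a plate-position-corrected score, falls beyond the plate's 99.7% confidence bounds, in either direction; inactive = both scores lie inside the 99.7% bounds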;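 note: scored against the spread of the other compound wells on the same plate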
Target sequence (Q01959 whole entry, looked up): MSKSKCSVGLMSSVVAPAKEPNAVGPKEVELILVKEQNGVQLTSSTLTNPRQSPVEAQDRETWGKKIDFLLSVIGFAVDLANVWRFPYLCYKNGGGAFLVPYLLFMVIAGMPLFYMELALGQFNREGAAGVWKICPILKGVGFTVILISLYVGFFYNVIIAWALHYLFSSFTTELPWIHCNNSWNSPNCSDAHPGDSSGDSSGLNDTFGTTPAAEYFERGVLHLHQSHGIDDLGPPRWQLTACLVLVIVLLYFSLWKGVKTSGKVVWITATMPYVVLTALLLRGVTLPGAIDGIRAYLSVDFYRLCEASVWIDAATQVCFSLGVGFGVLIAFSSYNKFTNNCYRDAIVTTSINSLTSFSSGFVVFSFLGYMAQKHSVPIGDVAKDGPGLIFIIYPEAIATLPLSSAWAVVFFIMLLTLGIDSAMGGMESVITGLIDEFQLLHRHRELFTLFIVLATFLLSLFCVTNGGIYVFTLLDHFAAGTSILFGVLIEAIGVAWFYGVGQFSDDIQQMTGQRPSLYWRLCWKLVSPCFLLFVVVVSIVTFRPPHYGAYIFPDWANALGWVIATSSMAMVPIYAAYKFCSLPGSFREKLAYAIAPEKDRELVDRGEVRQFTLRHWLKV
EphB4 antag: EphB4-ephrin-B2 interaction antagonism; AID 720; 97,000 compounds, 0.15% hits; P54760; EphB4 LBD / TNYL-RAW-Alexa532 peptide, fluorescence polarization; inhibition, % at 7 µM;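 active = inhibition above the screen-wide mean inhibition plus 3 SD, cut at about 15% in these data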;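 note: 0% = DMSO wells and 100% = excess unlabeled TNYL-RAW peptide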
D1 mod confirm: confirmation of human D1 dopamine receptor allosteric modulators; luminescence at 10 µM; shares compounds with D1 mod; AID 642; 2,200 compounds, 88% hits; HEK293 D1 CRE-luciferase, dopamine EC30 potentiation; stronger effect = higher value;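 active = luminescence in either of two replicates above the same-plate mean plus 3 SD of the low-dose dopamine control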
D1 no dopamine: secondary test of D1 modulators: activity without dopamine. HEK293 D1 CRE-luciferase, luminescence, no dopamine; stronger effect = higher value. 1,900 compounds, 0.8% hits. luminescence at 10 µM. AID 646. shares compounds with D1 mod; in the data active = luminescence above about 3900
Isoprot counter: alters isoproterenol CRE-luciferase response in HEK293 cells; shares compounds with D1 mod; HEK293 D1 CRE-luciferase, isoproterenol EC30 counter-screen; calls only at 10 µM; 2,200 compounds, 63% hits; AID 647;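 active = luminescence in either replicate above plate mean of wells with a partly effective reference agonist dose plus 3 SD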;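 note: isoproterenol raises cAMP through native beta-adrenoceptor Gs so signal bypasses D1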
* marks the source's active call; other numbers are inactive results; i = inactive; nt = no result given; + = active, no number.

SMILES	D1 mod	hDAT+cocaine	EphB4 antag	D1 mod confirm	D1 no dopamine	Isoprot counter
CC(Sc1nnnn1-c1ccccc1)C(=O)Nc1ccc(Cl)cn1 (stereo unspecified)	0.29	0.91	1	nt	nt	nt
COc1ccccc1-n1c(=O)[nH]c2c(C(N)=O)nc(CC(C)C)nc21	5.9*	-0.48	-6	9424*	1520	i
O=C(/C=C/c1ccccc1)NCCc1ccccc1	nt	-0.29	nt	nt	nt	nt
Cc1ccc(S(=O)(=O)CCc2nc3ccccc3s2)cc1C	nt	0.025	0	nt	nt	nt
O=C(OCc1ccc(Cl)cc1Cl)c1ccncc1	nt	-1.3	-5	nt	nt	nt
CC(C)c1nc2sc3c(SCC(=O)NCc4ccco4)ncnc3c2c2c1CCC2	14*	0.083	nt	17912*	nt	i
COC(=O)c1ccc(COC(=O)c2ccc(-n3cnnn3)cc2)o1	6*	-0.024	2	5052	nt	i
CC(C)OP(=O)(OC(C)C)C(NC(=O)c1cccc([N+](=O)[O-])c1)C(N)=O (stereo unspecified)	nt	0.33	0	nt	nt	nt
Cc1ccc(C)c(SCc2noc(C(=O)NCC3CCCO3)c2C(=O)O)c1 (stereo unspecified)	nt	-0.41	5	nt	nt	nt
Cc1ccc2cccc(OCC(=O)NCc3ccco3)c2n1	0.22	0.098	nt	nt	nt	nt
COCC(=O)O[C@]1(CCN(C)CCCc2nc3ccccc3[nH]2)CCc2cc(F)ccc2[C@@H]1C(C)C	nt	0.0057	nt	nt	nt	nt
COc1cccc(NC(=O)CCNC(=O)Cn2ccc3ccccc3c2=O)c1	nt	-0.0039	2	nt	nt	nt
O=C(C1=C[C@@H](C2CCCCC2)C[C@@H](OCc2ccc(CO)cc2)O1)N1CCN(Cc2ccccc2)CC1	nt	0.042	nt	nt	nt	nt
COc1cccc(C(=O)CN2C(=O)C(C)(C)Oc3ccc(C(=O)N4CCCCCC4)cc32)c1	-0.36	0.51	nt	nt	nt	nt
CCCn1c(=O)c2ccccc2n2c(SCc3nc4ccccc4s3)nnc12	6.7*	0.0061	-1	7964*	1868	i
Fc1ccc(-c2csc3nnc(SCc4cccnc4)n23)cc1	17*	0.93	-3	26500*	1540	+
NC1=NC[C@H](Cc2ccccc2)N1CCc1cccc(F)c1	nt	0.6	nt	nt	nt	nt
COC(=O)c1cc(=O)n(CCc2ccc(OC)cc2)c(=Nc2ccc(F)c(Cl)c2)s1	nt	1.2	0	nt	nt	nt
Cc1ccc(Nc2nc3c(c(=O)[nH]c(=O)n3C)n2Cc2ccc(F)cc2)cc1	nt	-0.44	-9	nt	nt	nt
CC1(C)CC(=O)C2=C(C1)Nc1cc3c(cc1C2c1ccc(F)cc1)OCO3 (stereo unspecified)	nt	-0.2	3	nt	nt	nt
O=C(CC1SC(=NC2CCCCC2)NC1=O)Nc1ccccc1 (stereo unspecified)	2.6*	0.24	1	6104*	1644	i
CCOc1ccc(S(=O)(=O)NCc2ccc(F)cc2)c2cccnc12	10*	-2.7	0	10944*	nt	+
O=C(NCc1ccc(F)cc1)C(=O)NCC1OCCN1C(=O)c1ccc(Cl)cc1 (stereo unspecified)	nt	2.4*	nt	nt	nt	nt
O=S(=O)(c1ccc2oc3ccccc3c2c1)N1CCCC1	nt	0.43	-4	nt	nt	nt
O=C1C2Sc3[nH]c(=O)sc3C(c3ccccc3)C2C(=O)N1c1ccccc1 (stereo unspecified)	nt	1.7	-6	nt	nt	nt
SMILES	D1 mod	hDAT+cocaine	EphB4 antag	D1 mod confirm	D1 no dopamine	Isoprot counter
CCCn1nc(NC(=O)c2ccco2)c2cc3ccc(C)cc3nc21	3.2	0.74	nt	nt	nt	nt
O=S(=O)(c1cccs1)N1CN(CC2CCCO2)c2nc3ccccc3nc21 (stereo unspecified)	nt	-1.1	-7	nt	nt	nt
O=C(Nc1ccc(O)c2c(=O)cc(-c3ccccc3Cl)oc12)c1cccs1	nt	-0.18	nt	nt	nt	nt
COCCNC(=O)c1ccc(N(C)S(=O)(=O)c2ccc(OC)c(OC)c2)cc1	11*	-0.47	2	14404*	1504	+
O=C(c1ccco1)N1CCN(c2nc(C3CC3)nc3sc4c(c23)CCCC4)CC1	6.9*	0.2	-1	15256*	1564	i
CCC(=O)N1CCN(CCN=Cc2c(O)n(C3CCCCC3)c(=O)n(C3CCCCC3)c2=O)CC1	-0.13	nt	nt	nt	nt	nt
CCOC(=O)C(NCc1ccc2c(c1)OCO2)(NC(=O)c1ccccc1)C(F)(F)F (stereo unspecified)	nt	0.54	2	nt	nt	nt
COc1ccc2nc(NC(=O)CCc3nc(-c4ccccc4F)no3)sc2c1	8.3*	-0.9	4	7800	1704	i
C[C@@H](C(=O)N1CCN(C(=O)OC(C)(C)C)CC1)n1cc(CCCN=C(NC(=O)OC(C)(C)C)NC(=O)OC(C)(C)C)nn1	nt	-0.16	nt	nt	nt	nt
COc1cccc(Nc2ncccc2C(=O)NCc2ccccc2)c1	11*	2.9	-2	21276*	1540	+
